Active and inactive are the calls of the source. How the source made its calls: active means hit-call score of the fitted dose curve at least 0.9, where 1 is the maximum; inactive means score below 0.9.
Experiments:
Settings in all cases: mRNA level, 48 h; actives raise or lower the signal
[1] = read-out: Fatty Acid-Binding Protein 1 (FABP1), FABP1 (gene 2168); experiment: LTEA_HepaRG_FABP1: Life Technologies and Expression Analysis (LTEA) Assay for Fatty Acid-Binding Protein 1 (FABP1) using HepaRG (AID 2283494)
Outline: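 Differentiated human HepaRG cells exposed 48 h in serum-free induction medium to eight half-log concentrations up to 100 uM (0.5% DMSO), duplicate. FABP1 mRNA by qRT-PCR, normalised to ACTB, GAPDH, POLR2A; bidirectional fitting against DMSO.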

[2] = read-out: Glutathione S-Transferase (GSTA2), GSTA2 (gene 2939); experiment: LTEA_HepaRG_GSTA2: Life Technologies and Expression Analysis (LTEA) Assay for Glutathione S-Transferase (GSTA2) using HepaRG (AID 2283497)
Outline: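 Differentiated human HepaRG cells were exposed in duplicate for 48 h in serum-free induction medium, 8 points from 100 uM top in half-log steps, 0.5% DMSO. GSTA2 mRNA was measured by TaqMan qRT-PCR, normalized to ACTB, GAPDH and POLR2A; bidirectional fit versus DMSO.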

[3] = read-out: Glutamate-cysteine ligase catalytic (GCLC), GCLC (gene 2729); experiment: LTEA_HepaRG_GCLC: Life Technologies and Expression Analysis (LTEA) Assay for Glutamate-cysteine ligase catalytic (GCLC) using HepaRG (AID 2283498)
Outline: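 Differentiated HepaRG cells exposed 48 h in serum-free induction medium, eight-point half-log series topping at 100 uM in 0.5% DMSO, duplicates. GCLC mRNA by qRT-PCR normalized to ACTB, GAPDH and POLR2A, fitted bidirectionally versus DMSO.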

[4] = read-out: growth arrest and DNA damage 45 (GADD45G), GADD45G (gene 10912); experiment: LTEA_HepaRG_GADD45G: Life Technologies and Expression Analysis (LTEA) Assay for growth arrest and DNA damage 45 (GADD45G) using HepaRG (AID 2283499)
Outline: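 Human hepatic HepaRG line treated 48 h with chemicals (eight concentrations, half-log steps from 100 uM); transcript induction or repression of GADD45G scored by qRT-PCR versus DMSO vehicle.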

[5] = read-out: Glutamate-cysteine ligase regulatory (GCLM), GCLM (gene 2730); experiment: LTEA_HepaRG_GCLM: Life Technologies and Expression Analysis (LTEA) Assay for Glutamate-cysteine ligase regulatory (GCLM) using HepaRG (AID 2283500)
Outline: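 Human liver HepaRG cultures receive test chemicals for 48 hours at up to 100 uM in 0.5% DMSO. GCLM expression is measured by qRT-PCR and analysed for increases or decreases against vehicle.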

[6] = read-out: Glutathione S-transferase M3 (GSTM3), GSTM3 (gene 2947); experiment: LTEA_HepaRG_GSTM3: Life Technologies and Expression Analysis (LTEA) Assay for Glutathione S-transferase M3 (GSTM3) using HepaRG (AID 2283501)
Outline: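 Changes in GSTM3 expression, an oxidative-stress marker, were scored by bidirectional curve fitting against 0.5% DMSO vehicle. Human HepaRG cultures received chemicals for 48 h in duplicate, highest concentration 100 uM with half-log dilutions.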

[7] = read-out: Heat shock 70 kDa protein 1 (HSPA1A), gene 3303; experiment: LTEA_HepaRG_HSPA1A: Life Technologies and Expression Analysis (LTEA) Assay for Heat shock 70 kDa protein 1 (HSPA1A) using HepaRG (AID 2283502)
Outline: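 HSPA1A induction in human HepaRG liver cells is measured after 48 h of chemical treatment (100 uM maximum, 0.5% DMSO vehicle). Expression comes from qRT-PCR normalized to endogenous controls.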

[8] = read-out: 3-Hydroxy-3-Methylglutaryl-CoA Synthase 2 (HMGCS2), HMGCS2 (gene 3158); experiment: LTEA_HepaRG_HMGCS2: Life Technologies and Expression Analysis (LTEA) Assay for 3-Hydroxy-3-Methylglutaryl-CoA Synthase 2 (HMGCS2) using HepaRG (AID 2283504)
Outline: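 Expression of HMGCS2 in human HepaRG liver cells is measured by qRT-PCR 48 h after dosing (highest 100 uM, half-log series, 0.5% DMSO). Values come from bidirectional concentration-response fitting with DMSO as baseline.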

[9] = read-out: HGF (gene 3082); experiment: LTEA_HepaRG_HGF: Life Technologies and Expression Analysis (LTEA) Assay for Hepatocyte Growth Facto (HGF) using HepaRG (AID 2283505)
Outline: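 Gain or loss of HGF mRNA in human HepaRG liver cells after 48 h chemical exposure; eight concentrations up to 100 uM with 0.5% DMSO vehicle, quantified by TaqMan qRT-PCR.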

[10] = read-out: Intercellular Adhesion Molecule 1 (ICAM1), ICAM1 (gene 3383); experiment: LTEA_HepaRG_ICAM1: Life Technologies and Expression Analysis (LTEA) Assay for Intercellular Adhesion Molecule 1 (ICAM1) using HepaRG (AID 2283507)
Outline: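 Gain or loss of transcript in HepaRG hepatic cells is quantified by qRT-PCR after 48 h chemical exposure (up to 100 uM, half-log steps), with DMSO as baseline.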

[11] = read-out: Insulin-like growth factor-binding protein 1 (IGFBP1), IGFBP1 (gene 3484); experiment: LTEA_HepaRG_IGFBP1: Life Technologies and Expression Analysis (LTEA) Assay for Insulin-like growth factor-binding protein 1 (IGFBP1) using HepaRG (AID 2283508)
Outline: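 mRNA induction or loss was quantified by qRT-PCR after 48 h chemical exposure of human HepaRG cells, with 0.5% DMSO as vehicle and baseline. Concentration-response over eight points up to 100 uM.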

[12] = read-out: Interleukin 6 (IL6), IL6 (gene 3569); experiment: LTEA_HepaRG_IL6: Life Technologies and Expression Analysis (LTEA) Assay for Interleukin 6 (IL6) using HepaRG (AID 2283509)
Outline: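 HepaRG cells exposed in duplicate for 48 h to eight half-log concentrations, top 100 uM, in 0.5% DMSO serum-free induction medium. mRNA measured by qRT-PCR, normalized to ACTB, GAPDH and POLR2A. Bidirectional fit versus DMSO.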

[13] = read-out: Interleukin 6 Receptor (IL6R), IL6R (gene 3570); experiment: LTEA_HepaRG_IL6R: Life Technologies and Expression Analysis (LTEA) Assay for Interleukin 6 Receptor (IL6R) using HepaRG (AID 2283510);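 on AC50: TaqMan qRT-PCR signal normalized to ACTB GAPDH and POLR2A housekeeping genes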
Outline: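 Concentration-response in human liver HepaRG cells: eight concentrations from 100 uM downward by half-logs, 48 h exposure, 0.5% DMSO vehicle. IL6R mRNA change measured by qRT-PCR and fitted in both directions relative to vehicle.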

[14] = read-out: Potassium channel subfamily K member 1 (KCNK1), KCNK1 (gene 3775); experiment: LTEA_HepaRG_KCNK1: Life Technologies and Expression Analysis (LTEA) Assay for Potassium channel subfamily K member 1 (KCNK1) using HepaRG (AID 2283511)
Outline: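 Differentiated HepaRG cells, 48 h exposure in serum-free induction medium with 0.5% DMSO; 8 concentrations, half-log from 100 uM, duplicate. KCNK1 mRNA by qRT-PCR, normalized to ACTB, GAPDH, POLR2A; bidirectional fit vs DMSO.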

[15] = read-out: Keratin 19 (KRT19), KRT19 (gene 3880); experiment: LTEA_HepaRG_KRT19: Life Technologies and Expression Analysis (LTEA) Assay for Keratin 19 (KRT19) using HepaRG (AID 2283512)
Outline: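 Gene-expression endpoint in the human liver line HepaRG after 48 h exposure to up to 100 uM test chemical with 0.5% DMSO vehicle; KRT19 mRNA by qRT-PCR, analyzed bidirectionally versus DMSO.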

[16] = read-out: Cytochrome P450 4A22 (Homo sapiens) (UniProt Q5TCH4); experiment: LTEA_HepaRG_CYP4A22: Life Technologies and Expression Analysis (LTEA) Assay for Cytochrome P450 4A22 (CYP4A22) using HepaRG (AID 2283495)
Outline: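 Cryopreserved HepaRG cells, plated and cultured 48 h, then switched to serum-free induction medium and treated 48 h (duplicates, up to 100 uM, half-log steps, 0.5% DMSO). Expression change of CYP4A22 was fitted bidirectionally against vehicle.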

[17] = read-out: Cytochrome P450 7A1 (Homo sapiens) (UniProt P22680); experiment: LTEA_HepaRG_CYP7A1: Life Technologies and Expression Analysis (LTEA) Assay for Cytochrome P450 7A1 (CYP7A1) using HepaRG (AID 2283496)
Outline: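 Gene expression endpoint in human HepaRG liver cells treated for 48 h with test chemicals (up to 100 uM, 0.5% DMSO). Values come from bidirectional concentration-response fitting versus DMSO.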

[18] = read-out: Hypoxia-inducible factor 1-alpha (Homo sapiens) (UniProt Q16665); experiment: LTEA_HepaRG_HIF1A: Life Technologies and Expression Analysis (LTEA) Assay for Hypoxia-inducible factor 1 (HIF1A) Trancription factor using HepaRG (AID 2283503);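 further: HIF1A transcript by TaqMan qRT-PCR normalized to ACTB GAPDH and POLR2A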
Outline: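 HepaRG, 48 h exposure, 8-pt half-log series from 100 uM, 0.5% DMSO vehicle, duplicates. Readout: HIF1A transcript by qRT-PCR (Fluidigm array), housekeeping-normalised. Bidirectional curve fit vs DMSO baseline.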

[19] = read-out: Insulin Like Growth Factor 1 (IGF1), IGF1 (gene 3479); experiment: LTEA_HepaRG_IGF1: Life Technologies and Expression Analysis (LTEA) Assay for Insulin Like Growth Factor 1 (IGF1) using HepaRG (AID 2283506)
Outline: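 Using human HepaRG liver cells, IGF1 transcript induction or suppression is measured 48 h after dosing across eight concentrations capped at 100 uM. Values derive from bidirectional concentration-response fitting with DMSO as baseline.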

Measured: AC50

Sequence of Hypoxia-inducible factor 1-alpha (Homo sapiens) (Q16665 whole entry, looked up): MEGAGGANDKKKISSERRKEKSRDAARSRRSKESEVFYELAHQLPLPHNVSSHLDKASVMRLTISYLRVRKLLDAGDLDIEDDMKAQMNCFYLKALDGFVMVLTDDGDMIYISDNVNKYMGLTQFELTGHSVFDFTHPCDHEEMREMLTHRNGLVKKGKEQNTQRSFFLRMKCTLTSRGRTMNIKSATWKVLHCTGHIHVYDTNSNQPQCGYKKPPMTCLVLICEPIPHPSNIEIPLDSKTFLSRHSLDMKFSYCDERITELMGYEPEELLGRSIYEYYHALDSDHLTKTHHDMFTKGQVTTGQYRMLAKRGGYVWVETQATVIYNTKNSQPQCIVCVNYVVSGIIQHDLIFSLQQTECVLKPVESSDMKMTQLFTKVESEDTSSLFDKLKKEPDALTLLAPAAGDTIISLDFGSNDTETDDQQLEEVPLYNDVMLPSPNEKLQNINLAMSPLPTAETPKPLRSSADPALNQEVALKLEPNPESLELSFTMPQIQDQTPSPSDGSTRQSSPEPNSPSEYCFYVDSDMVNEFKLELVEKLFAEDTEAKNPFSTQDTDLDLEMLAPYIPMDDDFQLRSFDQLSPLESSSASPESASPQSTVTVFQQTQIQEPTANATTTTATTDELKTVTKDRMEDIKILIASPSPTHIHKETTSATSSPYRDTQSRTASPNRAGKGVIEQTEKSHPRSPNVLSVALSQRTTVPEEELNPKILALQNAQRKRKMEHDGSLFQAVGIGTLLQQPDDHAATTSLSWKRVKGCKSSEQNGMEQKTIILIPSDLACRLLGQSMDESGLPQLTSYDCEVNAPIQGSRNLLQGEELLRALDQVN

Cc1ccc(S(=O)(=O)NC(=O)NN2CCCCCC2)cc1
inactive: [1] | [2] | [3] | [4] | [5] | [6] | [7] | [8] | [9] | [10] | [11] | [12] | [13] | [14] | [15]

Cc1nccn1-c1ccc(Sc2cccc(C3(C(N)=O)CCOCC3)c2)cc1
inactive: [3] | [7] | [18] | [12] | [14]
active: [1] 11.6 µM | [16] 6.16 µM | [17] 15.1 µM | [2] 10.7 µM | [4] 4.69 µM | [5] 7.4 µM | [8] 11 µM | [9] 20.6 µM | [19] 7.82 µM | [10] 10.7 µM | [11] 9.01 µM | [13] 13.1 µM | [15] 6.52 µM

c1ccc2cc3ccccc3cc2c1
inactive: [1] | [16] | [17] | [2] | [3] | [4] | [5] | [6] | [7] | [18] | [8] | [9] | [10] | [11] | [12] | [13] | [14] | [15]

Cn1cc[nH]c1=S
inactive: [1] | [16] | [17] | [2] | [3] | [4] | [5] | [6] | [7] | [8] | [19] | [10] | [11] | [12] | [13] | [14] | [15]

CCCCOC(=O)c1ccccc1
inactive: [16] | [17] | [2] | [3] | [4] | [5] | [7] | [18] | [8] | [9] | [10] | [11] | [12] | [13] | [14] | [15]
active: [1] 12.1 µM

CCOc1ccc2[nH]cc(C(=O)NCc3ccccc3)c(=O)c2n1
inactive: [1] | [17] | [2] | [3] | [4] | [5] | [7] | [18] | [8] | [9] | [10] | [11] | [12] | [13] | [14]
active: [16] 35.4 µM | [15] 12.1 µM

O=C(O)c1cccc(C(=O)O)c1
inactive: [16] | [17] | [2] | [3] | [4] | [5] | [7] | [18] | [8] | [9] | [19] | [10] | [11] | [12] | [13] | [14] | [15]

C[C@]12C=CC(=O)C=C1CC[C@H]1[C@@H]3C[C@@H](O)[C@](O)(C(=O)CO)[C@@]3(C)C[C@H](O)[C@@]12F
inactive: [1] | [17] | [2] | [3] | [4] | [5] | [6] | [7] | [18] | [8] | [9] | [19] | [10] | [11] | [12] | [13] | [14] | [15]

O=S1(=O)CCCO1
inactive: [1] | [16] | [17] | [2] | [3] | [4] | [5] | [6] | [7] | [18] | [8] | [9] | [10] | [11] | [12] | [13] | [14] | [15]
